# Measured values taken from PubChem BioAssay AID504467 (National Center for Advancing Translational Sciences (NCATS), 2011).
# The whole screen tested about 330,000 compounds, of which about 7,700 (2.3%) were called active. Another 26% or so got no clear call; they are omitted. The sample as a whole holds a higher share of actives than the screen did. Unmarked numbers belong to inactive results. Calls come from the whole dose curve; as a rule, active = well fitted inhibition curve with a large enough effect; inconclusive = small, poorly fitted or top-dose-only effect, or effect the other way; inactive = flat fitted curve, though single readings scatter.
# Test: qHTS screen for small molecules that inhibit ELG1-dependent DNA repair in human embryonic kidney (HEK293T) cells expressing luciferase-tagged ELG1; note: nearly all actives have a fitted effect of over 55% in size
# Details: HEK293T ELG1-luciferase reporter, luminescence, 16 h, DNA damage induced by 5-fluorouridine; series mostly up to 46.1 µM; activity change, negative = inhibition: at the top concentration
# In short: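 Overnight (16 hr) co-exposure of 2,000 cells/well to 5-fluorouridine and compound at 37 °C preceded detection. Luciferase was quantified via ONE-Glo luminescence; loss of signal denotes inhibition.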
# % is set by controls: 0 for no effect and ±100 for the full control effect; potency is the fitted concentration of half-maximal effect.
Structure (SMILES),"activity change, negative = inhibition",Potency
COc1ccc(N(CC(=O)NCc2ccc(F)cc2)C(=O)CCC(=O)Nc2nccs2)cc1,0.798%,–
COc1ccc(NC(=O)C(C)N2c3cccc4cccc(c34)S2(=O)=O)c(OC)c1 (stereo not drawn),-15.1%,–
C=CCC[C@H](Cc1ccc(F)cc1)C(=O)OC[C@@H](NC(=O)[C@@H](CC=C)CC(=O)N[C@H](CO)Cc1ccccc1)C(C)(C)C,0%,–
NS(=O)(=O)c1ccc(CCNc2nc(C(F)(F)F)nc3ccccc23)cc1,–,11.6 µM (active)
O=C(NCCc1ccccn1)c1cccnc1Oc1ccc(Cl)cc1,-2.16%,–
CCC(C(=O)NCc1cccnc1)n1nc(C)c2sc3ccccc3c2c1=O (stereo not drawn),-1.1%,–
CCCCCN(C(=O)CCC(=O)OCCOc1ccc(OC)cc1)c1c(N)n(CCCC)c(=O)[nH]c1=O,-22.2%,–
CCc1nnc(NC(=O)C2CCN(C(=O)c3ccccc3C)CC2)s1,-0.619%,–
CC(=O)c1cccc(OCC(=O)OCC(=O)Nc2cc(S(=O)(=O)N3CCCCC3)ccc2C)c1,1.04%,–
O=C(OCC(=O)N1CCCCCC1)c1ccc(Cl)nc1,0.267%,–
O=S(=O)(Nc1cccc(-n2cnnn2)c1)c1cnc(Cl)c(Cl)c1,1.57%,–
O=C(Cn1ncc2c3ccccc3n(Cc3ccccc3)c2c1=O)NCCCN1CCOCC1,4.71%,–
CC1(c2ccc3ccccc3c2)NC(=O)N(CC(N)=O)C1=O (stereo not drawn),-0.705%,–
CCOc1ccc(C(C(=O)NC2CCCC2)N(C(=O)c2snc(C(N)=O)c2N)C2CCCC2)cc1 (stereo not drawn),0.122%,–
CCCNC(=O)Nc1ccccc1C(=O)Nc1ccc(OC)cc1,23.7%,–
Cc1ccccc1C(=O)N1CCC(C(=O)Nc2ccc(S(=O)(=O)N(C)C(C)C)cc2)CC1,–,16.4 µM (active)
COc1ccc(N2CCN(C3CCCCC3NS(=O)(=O)c3ccccc3)CC2)cc1 (stereo not drawn),-5.22%,–
CC(=O)N1c2ccc(S(=O)(=O)N3CCC(C(=O)NC4CCCC(C)C4C)CC3)cc2CC1C (stereo not drawn),0%,–
CCC(=O)c1cc(F)ccc1OCC(=O)Nc1ccc2c(c1)OCCO2,-13.3%,–
O=c1oc2ccccc2c(NC2CCCCC2)c1NS(=O)(=O)c1ccc(Cl)cc1,-0.699%,–
c1coc(CNc2ncnc3ccccc23)c1,9.04%,–

Structure (SMILES),"activity change, negative = inhibition",Potency
CCN(CC)c1ccc(/C=N/NC(=O)c2cnccn2)c(O)c1,–,1.46 µM (active)
CSCc1nnc(NC(=O)c2ccc(S(=O)(=O)N3CCCCC3C)cc2)o1 (stereo not drawn),–,20.6 µM (active)
O=C(NNc1c2ccccc2nc2ccccc12)c1cc2ccccc2cc1O,–,13 µM (active)
Cc1cc(NC(=O)CSc2nnc(-c3ccco3)n2N)no1,14.5%,–
O=c1ccc(S(=O)(=O)N2CCCC2)cn1Cc1nc(-c2ccccc2)no1,-15.5%,–
NC(=O)c1ccc(Nc2ccc3nonc3c2[N+](=O)[O-])cc1,-11.4%,–
CCc1cc2c(N3CCN(c4nnc(CC)s4)CC3)ncnc2s1,–,18.4 µM (active)
Cc1ccc(NC(=S)NCCc2ccc(Cl)cc2)c(C)c1,1.86%,–
Cn1c(=O)c2c(nc(NCc3ccccc3)n2CC(N)=O)n(C)c1=O,-6.05%,–
CCn1cc(C(=O)NCC2CCCO2)c(=O)c2cc(S(=O)(=O)N3CCCCC3)ccc21 (stereo not drawn),-15.3%,–
CCCn1c(CCNc2nc(-c3ccc(OC)cc3)cs2)nc2ccccc21,-26%,–
N#Cc1c(-c2ccccc2)nc(SCc2ccc([N+](=O)[O-])cc2)[nH]c1=O,-0.721%,–
Cc1ccc(C)c(N2CCN(C(=O)Cn3ncn4cccc4c3=O)CC2)c1,-9.5%,–
CCOc1ccc(N(C)Cc2cc(=O)oc3ccc(OC)cc23)cc1,–,16.4 µM (active)
CCc1[nH]nc(C(=O)N2CCCC(CO)(Cc3ccc(F)cc3F)C2)c1C (stereo not drawn),2.52%,–
COc1ccc(-c2csc(NC(=O)c3ccc(N4C(=O)CCC4=O)cc3)n2)cc1OC,11.1%,–
Cc1cc(C)n2nc(C(=O)Nc3cccc(S(=O)(=O)N4CCOCC4)c3)nc2n1,14.6%,–
COc1ccc2nc(Nc3nc4ccc(NC(C)=O)cc4s3)sc2c1,14.9%,–
Cc1noc(C)c1S(=O)(=O)N(C)C[C@H]1Oc2ccc(NC(=O)C3CC3)cc2C(=O)N([C@H](C)CO)C[C@@H]1C,0.566%,–
Cc1cc(C)c(NC(=O)CS(=O)CC(=O)Nc2cccnc2)c(C)c1 (stereo not drawn),-1.59%,–
CS(=O)(=O)c1ccc2nc(NC(=O)CN3CCCCCC3)sc2c1,10.2%,–

Structure (SMILES),"activity change, negative = inhibition",Potency
COc1ccc2[nH]c(C)c(CCN(Cc3cccs3)C(=S)Nc3ccccc3OC)c2c1,–,13 µM (active)
COc1ccc(C(=O)NC2CC(C)(C)Cc3c2cnn3-c2ccccc2C)o1 (stereo not drawn),4.8%,–
Cc1cccc2cc(CN(Cc3nnnn3Cc3ccccc3)C3CCCC3)c(=O)[nH]c12,–,20.6 µM (active)
O=C(Nc1ccc(S(=O)(=O)Nc2ncccn2)cc1)C12CC3CC(CC(C3)C1)C2,12.4%,–
Cc1ccn2cc(C(=O)NC3CCN(Cc4ccccc4)CC3)nc2c1,–,20.6 µM (active)
Cc1ccc(S(=O)(=O)N(C)CC(=O)NCCc2c[nH]c3ccccc23)cc1,–,14.6 µM (active)
Cc1ccc(NC(=O)N2CCC(c3nc4c(nnn4Cc4c(F)cccc4Cl)c(=O)[nH]3)CC2)cc1,–,18.4 µM (active)
CCC1(C)NC(=O)N(CC(=O)N2CCN(c3cccc(Cl)c3)CC2)C1=O (stereo not drawn),-7.61%,–
COc1cc(OC)cc(-c2sc3ccc(OC)cc3c2-c2ccc3cc[nH]c3c2)c1,0%,–
COc1ccc(Cc2nnc(SCC(=O)N(c3ccccc3)C(C)C)n(N)c2=O)cc1,0.731%,–
CS(=O)(=O)N1CCN(C(=O)c2cc3ccccc3oc2=O)CC1,9.01%,–
Cc1ccc(NC(=O)CCC(=O)N2CCC(c3ccccc3)=N2)cc1S(=O)(=O)N1CCCCC1,18.5%,–
NCCN1CCN2C(=O)CN(C(=O)c3ccccc3)CC12 (stereo not drawn),12.8%,–
O=C(NNS(=O)(=O)c1c(F)cc(F)c(Cl)c1F)C12CC3CC(CC(C3)C1)C2,-2.47%,–
O=C(c1cccc(C(=O)N2CCN(c3ccc(F)cc3)CC2)c1)N1CCN(c2ccc(F)cc2)CC1,–,18.4 µM (active)
COc1ccc2ccccc2c1/C=N/NC(=O)c1cc(C)[nH]n1,-0.422%,–
CCOC(=O)c1c(-c2ccc(-c3ccccc3)cc2)csc1NC(=O)CCC(=O)O,-0.959%,–
CCCCC(=O)Nc1nc(C)c(-c2csc(Nc3ccc(Cl)cc3)n2)s1,–,20.6 µM (active)
COc1cccc(NC(=O)CN(C)C(=O)c2cc(C3CC3)nn2-c2ccccc2)c1,-20.6%,–
Cc1ccc2c(c1)C(c1ccccc1)N(C(=O)c1ccc(F)cc1)CC(=O)N2 (stereo not drawn),-4.96%,–
O=c1[nH]c(N2CCN(Cc3ccc4c(c3)OCO4)CC2)nc2c1CCCC2,8.53%,–
